Experiment [1] has as its target Serine/threonine-protein kinase 33 (Homo sapiens) (UniProt Q9BYT3). The following applies: at 1 µM.
The target is the same in experiment [2]. The following applies: at 10 µM.
Experiment [3] deals with Serine/threonine-protein kinase PLK2 (Homo sapiens) (UniProt Q9NYY3). To be noted: at 10 µM.
Experiment [4] concerns the target Tyrosine-protein kinase SYK (Homo sapiens) (UniProt P43405). The following applies: at 1 µM.
Experiment [5] has the same target. The following applies: at 10 µM.
Experiment [6] has as its target T1, Mitogen-activated protein kinase kinase kinase 7 (Homo sapiens) (UniProt O43318).
T1 sequence (whole entry): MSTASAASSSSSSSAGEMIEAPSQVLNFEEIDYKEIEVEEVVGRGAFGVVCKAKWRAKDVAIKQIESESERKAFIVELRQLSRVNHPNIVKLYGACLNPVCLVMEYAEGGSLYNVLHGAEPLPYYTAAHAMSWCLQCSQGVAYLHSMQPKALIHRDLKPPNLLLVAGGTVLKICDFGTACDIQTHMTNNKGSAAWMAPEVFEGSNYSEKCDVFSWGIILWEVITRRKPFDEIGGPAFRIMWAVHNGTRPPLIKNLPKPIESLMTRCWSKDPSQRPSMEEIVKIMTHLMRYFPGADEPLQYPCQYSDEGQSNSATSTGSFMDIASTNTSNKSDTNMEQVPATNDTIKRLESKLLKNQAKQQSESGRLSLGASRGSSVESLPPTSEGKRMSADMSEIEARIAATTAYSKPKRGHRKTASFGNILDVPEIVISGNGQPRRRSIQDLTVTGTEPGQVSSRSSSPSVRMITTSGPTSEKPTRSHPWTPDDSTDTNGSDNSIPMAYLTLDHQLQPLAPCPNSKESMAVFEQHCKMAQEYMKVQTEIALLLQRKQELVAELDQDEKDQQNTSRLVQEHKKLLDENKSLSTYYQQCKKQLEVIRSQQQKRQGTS
To be noted: at 1 µM.

The target of experiment [7] is T1, Mitogen-activated protein kinase kinase kinase 7 (Homo sapiens). To be noted: at 10 µM.
The target of experiment [8] is T2, Serine/threonine-protein kinase TAO1 (Homo sapiens) (UniProt Q7L7X3).
T2 sequence (whole entry): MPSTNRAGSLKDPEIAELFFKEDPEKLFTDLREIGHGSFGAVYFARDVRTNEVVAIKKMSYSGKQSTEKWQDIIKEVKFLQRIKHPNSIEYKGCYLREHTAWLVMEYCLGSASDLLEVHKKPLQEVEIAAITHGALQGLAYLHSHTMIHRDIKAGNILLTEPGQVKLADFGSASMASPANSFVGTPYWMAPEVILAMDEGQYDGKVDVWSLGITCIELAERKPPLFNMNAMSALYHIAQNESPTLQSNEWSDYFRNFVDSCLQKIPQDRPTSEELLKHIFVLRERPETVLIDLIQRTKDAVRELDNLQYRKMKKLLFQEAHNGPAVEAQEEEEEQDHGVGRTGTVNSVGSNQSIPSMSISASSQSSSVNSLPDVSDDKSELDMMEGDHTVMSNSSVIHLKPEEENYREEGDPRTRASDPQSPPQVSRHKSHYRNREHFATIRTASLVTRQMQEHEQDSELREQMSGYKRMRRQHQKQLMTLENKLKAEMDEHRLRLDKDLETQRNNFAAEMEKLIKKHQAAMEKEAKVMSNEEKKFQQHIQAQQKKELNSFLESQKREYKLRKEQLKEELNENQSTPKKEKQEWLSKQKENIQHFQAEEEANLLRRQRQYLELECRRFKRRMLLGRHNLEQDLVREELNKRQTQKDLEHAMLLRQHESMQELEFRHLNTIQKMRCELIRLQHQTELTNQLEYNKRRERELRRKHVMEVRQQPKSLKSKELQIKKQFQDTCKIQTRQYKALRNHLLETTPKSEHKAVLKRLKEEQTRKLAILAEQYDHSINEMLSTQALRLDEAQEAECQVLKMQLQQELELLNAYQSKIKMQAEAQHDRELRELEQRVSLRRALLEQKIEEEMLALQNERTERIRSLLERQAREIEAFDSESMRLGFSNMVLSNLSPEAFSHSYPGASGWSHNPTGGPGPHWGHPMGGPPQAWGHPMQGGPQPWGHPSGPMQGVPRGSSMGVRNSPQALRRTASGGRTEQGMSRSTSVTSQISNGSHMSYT
The following applies: at 10 µM.

In experiment [9] the target is T3, Serine/threonine-protein kinase TAO2 (Homo sapiens) (UniProt Q9UL54).
T3 sequence (whole entry): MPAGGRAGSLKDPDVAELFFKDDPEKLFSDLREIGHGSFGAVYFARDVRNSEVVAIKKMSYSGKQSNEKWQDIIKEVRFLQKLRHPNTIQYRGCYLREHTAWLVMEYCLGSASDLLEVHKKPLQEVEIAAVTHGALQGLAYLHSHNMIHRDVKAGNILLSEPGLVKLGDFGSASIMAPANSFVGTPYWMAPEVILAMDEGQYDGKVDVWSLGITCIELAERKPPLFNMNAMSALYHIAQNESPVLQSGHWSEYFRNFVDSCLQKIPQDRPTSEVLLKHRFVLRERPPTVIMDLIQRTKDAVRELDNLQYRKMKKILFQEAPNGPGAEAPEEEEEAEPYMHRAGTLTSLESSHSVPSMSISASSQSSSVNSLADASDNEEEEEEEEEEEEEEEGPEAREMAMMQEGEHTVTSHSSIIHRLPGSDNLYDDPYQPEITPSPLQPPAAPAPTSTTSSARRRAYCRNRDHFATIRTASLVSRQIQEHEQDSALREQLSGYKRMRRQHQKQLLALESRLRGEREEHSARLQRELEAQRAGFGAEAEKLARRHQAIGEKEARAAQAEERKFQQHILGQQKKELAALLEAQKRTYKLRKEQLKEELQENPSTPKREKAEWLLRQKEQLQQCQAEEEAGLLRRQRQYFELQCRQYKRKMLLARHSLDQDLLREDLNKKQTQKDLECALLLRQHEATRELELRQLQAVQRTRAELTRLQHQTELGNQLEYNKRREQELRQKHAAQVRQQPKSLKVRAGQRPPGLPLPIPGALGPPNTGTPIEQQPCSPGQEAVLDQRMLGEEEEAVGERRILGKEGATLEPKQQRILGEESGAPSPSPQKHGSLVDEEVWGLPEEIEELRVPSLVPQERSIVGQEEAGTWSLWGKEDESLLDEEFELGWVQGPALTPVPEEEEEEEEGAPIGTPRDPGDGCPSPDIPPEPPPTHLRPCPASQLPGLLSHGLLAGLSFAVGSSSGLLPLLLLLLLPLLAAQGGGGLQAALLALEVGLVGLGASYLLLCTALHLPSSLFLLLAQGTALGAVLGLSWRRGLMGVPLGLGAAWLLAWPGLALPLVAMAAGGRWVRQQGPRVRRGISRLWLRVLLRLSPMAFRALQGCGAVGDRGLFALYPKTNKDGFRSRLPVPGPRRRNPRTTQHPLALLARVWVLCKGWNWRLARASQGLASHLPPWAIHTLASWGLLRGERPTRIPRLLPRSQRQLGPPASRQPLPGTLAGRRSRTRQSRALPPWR
The following applies: at 10 µM.

The target in experiment [10] is T4, Serine/threonine-protein kinase TAO3 (Homo sapiens) (UniProt Q9H2K8).
T4 sequence (whole entry): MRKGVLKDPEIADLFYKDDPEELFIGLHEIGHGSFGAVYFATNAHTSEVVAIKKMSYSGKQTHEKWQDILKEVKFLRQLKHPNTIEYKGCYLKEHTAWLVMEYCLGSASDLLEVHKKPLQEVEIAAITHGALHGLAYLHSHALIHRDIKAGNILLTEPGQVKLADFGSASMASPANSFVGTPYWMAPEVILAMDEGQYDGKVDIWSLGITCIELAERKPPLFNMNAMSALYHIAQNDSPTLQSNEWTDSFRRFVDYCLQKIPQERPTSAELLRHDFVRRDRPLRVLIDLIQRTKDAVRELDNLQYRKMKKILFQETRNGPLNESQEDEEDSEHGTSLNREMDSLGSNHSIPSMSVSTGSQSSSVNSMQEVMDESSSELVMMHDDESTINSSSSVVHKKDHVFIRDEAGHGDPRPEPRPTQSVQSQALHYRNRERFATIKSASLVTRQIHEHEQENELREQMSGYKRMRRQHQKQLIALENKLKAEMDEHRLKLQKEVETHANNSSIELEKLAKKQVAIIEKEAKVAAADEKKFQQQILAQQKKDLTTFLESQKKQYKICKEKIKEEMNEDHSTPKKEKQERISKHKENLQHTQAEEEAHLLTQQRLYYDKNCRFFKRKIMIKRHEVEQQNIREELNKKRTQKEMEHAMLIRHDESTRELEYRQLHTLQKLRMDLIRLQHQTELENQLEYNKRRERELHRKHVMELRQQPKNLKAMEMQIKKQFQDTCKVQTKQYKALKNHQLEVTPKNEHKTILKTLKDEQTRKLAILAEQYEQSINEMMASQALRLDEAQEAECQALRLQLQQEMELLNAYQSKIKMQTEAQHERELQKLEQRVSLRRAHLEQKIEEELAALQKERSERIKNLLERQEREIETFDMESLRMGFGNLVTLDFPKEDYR
To be noted: at 1 µM.

The target in experiment [11] is T4, Serine/threonine-protein kinase TAO3 (Homo sapiens). To be noted: at 10 µM.
Experiment [12] concerns the target T5, Serine/threonine-protein kinase TBK1 (Homo sapiens) (UniProt Q9UHD2).
T5 sequence (whole entry): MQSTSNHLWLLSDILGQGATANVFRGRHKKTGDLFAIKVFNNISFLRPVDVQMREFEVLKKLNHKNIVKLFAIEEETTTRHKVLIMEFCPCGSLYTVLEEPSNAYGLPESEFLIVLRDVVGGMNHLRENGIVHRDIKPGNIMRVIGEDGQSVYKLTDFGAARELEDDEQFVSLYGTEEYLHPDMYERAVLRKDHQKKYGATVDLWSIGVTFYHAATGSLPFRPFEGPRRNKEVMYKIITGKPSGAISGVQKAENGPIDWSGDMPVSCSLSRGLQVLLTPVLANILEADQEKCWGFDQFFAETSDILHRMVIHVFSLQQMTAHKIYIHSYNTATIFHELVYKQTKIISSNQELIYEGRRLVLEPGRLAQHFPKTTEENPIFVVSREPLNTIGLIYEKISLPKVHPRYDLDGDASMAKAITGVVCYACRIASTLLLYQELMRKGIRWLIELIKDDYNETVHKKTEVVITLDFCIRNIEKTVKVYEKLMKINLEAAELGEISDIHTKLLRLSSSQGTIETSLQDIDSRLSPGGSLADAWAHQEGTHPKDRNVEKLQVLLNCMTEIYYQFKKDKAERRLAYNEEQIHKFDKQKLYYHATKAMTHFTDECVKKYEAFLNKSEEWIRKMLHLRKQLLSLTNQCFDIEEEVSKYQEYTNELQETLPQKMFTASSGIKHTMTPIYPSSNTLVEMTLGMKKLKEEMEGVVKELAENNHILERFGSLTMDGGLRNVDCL
To be noted: at 1 µM.

Experiment [13] concerns the target T5, Serine/threonine-protein kinase TBK1 (Homo sapiens). To be noted: at 10 µM.
Experiment [14] has as its target T6, TGF-beta receptor type-1 (Homo sapiens) (UniProt P36897).
T6 sequence (whole entry): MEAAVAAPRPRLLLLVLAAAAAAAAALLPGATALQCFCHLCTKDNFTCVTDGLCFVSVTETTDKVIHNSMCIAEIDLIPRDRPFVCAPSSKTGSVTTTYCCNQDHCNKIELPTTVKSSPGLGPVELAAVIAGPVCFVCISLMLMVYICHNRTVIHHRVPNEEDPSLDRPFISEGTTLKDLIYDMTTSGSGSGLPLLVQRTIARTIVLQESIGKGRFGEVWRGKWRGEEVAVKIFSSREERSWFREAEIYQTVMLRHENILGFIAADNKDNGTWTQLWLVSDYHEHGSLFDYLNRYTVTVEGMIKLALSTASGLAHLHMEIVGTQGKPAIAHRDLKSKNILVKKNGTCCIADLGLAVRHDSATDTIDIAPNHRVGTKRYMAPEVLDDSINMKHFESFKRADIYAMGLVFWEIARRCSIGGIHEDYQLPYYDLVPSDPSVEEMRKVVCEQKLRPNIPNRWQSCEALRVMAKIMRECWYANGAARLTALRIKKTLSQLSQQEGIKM
To be noted: at 1 µM.

Experiment [15] has as its target T6, TGF-beta receptor type-1 (Homo sapiens). To be noted: at 10 µM.
For experiment [16], the target named is Insulin-like growth factor 1 receptor (Homo sapiens) (UniProt P08069). To be noted: at 1 µM.
The target is the same in experiment [17]. The following applies: at 10 µM.
The target in experiment [18] is Serine/threonine-protein kinase PLK2 (Homo sapiens) (UniProt Q9NYY3). To be noted: at 1 µM.

Sequence of Serine/threonine-protein kinase PLK2 (Homo sapiens) (Q9NYY3 whole entry, looked up): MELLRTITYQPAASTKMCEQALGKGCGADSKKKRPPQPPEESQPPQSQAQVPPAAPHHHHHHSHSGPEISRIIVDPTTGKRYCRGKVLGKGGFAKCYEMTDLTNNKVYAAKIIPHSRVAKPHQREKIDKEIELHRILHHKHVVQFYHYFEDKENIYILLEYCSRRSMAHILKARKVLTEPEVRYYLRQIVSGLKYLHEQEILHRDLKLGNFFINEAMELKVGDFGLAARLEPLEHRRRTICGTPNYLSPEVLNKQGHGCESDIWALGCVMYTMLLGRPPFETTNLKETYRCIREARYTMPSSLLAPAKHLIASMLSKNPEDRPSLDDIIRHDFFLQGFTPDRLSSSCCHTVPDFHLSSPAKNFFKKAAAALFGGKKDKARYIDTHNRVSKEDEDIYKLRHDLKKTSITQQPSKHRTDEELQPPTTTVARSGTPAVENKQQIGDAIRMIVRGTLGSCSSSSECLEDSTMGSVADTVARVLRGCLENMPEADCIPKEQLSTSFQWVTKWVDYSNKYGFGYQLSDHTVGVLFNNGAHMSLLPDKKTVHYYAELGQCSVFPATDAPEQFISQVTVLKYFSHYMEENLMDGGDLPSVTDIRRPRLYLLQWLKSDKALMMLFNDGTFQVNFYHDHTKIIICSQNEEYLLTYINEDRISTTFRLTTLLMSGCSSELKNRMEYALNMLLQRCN
Sequence of Serine/threonine-protein kinase 33 (Homo sapiens) (Q9BYT3 whole entry, looked up): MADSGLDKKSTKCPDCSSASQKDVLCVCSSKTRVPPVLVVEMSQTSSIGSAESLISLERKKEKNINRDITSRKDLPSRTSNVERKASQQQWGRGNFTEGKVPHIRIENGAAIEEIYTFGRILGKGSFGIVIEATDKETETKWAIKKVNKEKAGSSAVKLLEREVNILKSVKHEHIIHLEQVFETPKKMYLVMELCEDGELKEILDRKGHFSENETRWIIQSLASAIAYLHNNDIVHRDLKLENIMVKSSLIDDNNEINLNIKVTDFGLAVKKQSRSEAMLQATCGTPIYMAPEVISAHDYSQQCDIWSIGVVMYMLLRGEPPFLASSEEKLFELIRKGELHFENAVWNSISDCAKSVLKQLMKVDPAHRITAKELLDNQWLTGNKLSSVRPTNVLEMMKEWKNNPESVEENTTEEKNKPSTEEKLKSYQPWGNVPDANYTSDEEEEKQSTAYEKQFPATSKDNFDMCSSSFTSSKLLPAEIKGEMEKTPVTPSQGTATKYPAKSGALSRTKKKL
Sequence of Insulin-like growth factor 1 receptor (Homo sapiens) (P08069 31-736 limits assumed): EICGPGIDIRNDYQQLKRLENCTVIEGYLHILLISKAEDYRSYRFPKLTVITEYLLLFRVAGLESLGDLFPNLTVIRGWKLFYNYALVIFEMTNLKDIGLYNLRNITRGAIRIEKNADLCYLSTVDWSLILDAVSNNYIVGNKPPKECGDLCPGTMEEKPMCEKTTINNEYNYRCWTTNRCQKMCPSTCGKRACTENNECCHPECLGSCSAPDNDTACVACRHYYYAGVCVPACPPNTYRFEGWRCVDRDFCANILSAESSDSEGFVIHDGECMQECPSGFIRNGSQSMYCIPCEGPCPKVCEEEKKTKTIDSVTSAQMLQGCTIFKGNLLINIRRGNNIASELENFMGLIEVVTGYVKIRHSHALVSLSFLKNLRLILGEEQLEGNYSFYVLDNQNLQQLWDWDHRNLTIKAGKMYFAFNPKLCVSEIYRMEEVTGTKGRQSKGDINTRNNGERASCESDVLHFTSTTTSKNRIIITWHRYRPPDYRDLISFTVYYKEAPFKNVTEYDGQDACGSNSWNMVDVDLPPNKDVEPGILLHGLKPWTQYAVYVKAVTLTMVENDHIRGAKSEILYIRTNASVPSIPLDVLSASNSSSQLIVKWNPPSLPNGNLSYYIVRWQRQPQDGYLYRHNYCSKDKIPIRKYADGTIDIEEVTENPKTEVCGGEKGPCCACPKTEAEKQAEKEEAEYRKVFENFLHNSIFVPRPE
Sequence of Insulin-like growth factor 1 receptor (Homo sapiens) (P08069 741-1367 limits assumed): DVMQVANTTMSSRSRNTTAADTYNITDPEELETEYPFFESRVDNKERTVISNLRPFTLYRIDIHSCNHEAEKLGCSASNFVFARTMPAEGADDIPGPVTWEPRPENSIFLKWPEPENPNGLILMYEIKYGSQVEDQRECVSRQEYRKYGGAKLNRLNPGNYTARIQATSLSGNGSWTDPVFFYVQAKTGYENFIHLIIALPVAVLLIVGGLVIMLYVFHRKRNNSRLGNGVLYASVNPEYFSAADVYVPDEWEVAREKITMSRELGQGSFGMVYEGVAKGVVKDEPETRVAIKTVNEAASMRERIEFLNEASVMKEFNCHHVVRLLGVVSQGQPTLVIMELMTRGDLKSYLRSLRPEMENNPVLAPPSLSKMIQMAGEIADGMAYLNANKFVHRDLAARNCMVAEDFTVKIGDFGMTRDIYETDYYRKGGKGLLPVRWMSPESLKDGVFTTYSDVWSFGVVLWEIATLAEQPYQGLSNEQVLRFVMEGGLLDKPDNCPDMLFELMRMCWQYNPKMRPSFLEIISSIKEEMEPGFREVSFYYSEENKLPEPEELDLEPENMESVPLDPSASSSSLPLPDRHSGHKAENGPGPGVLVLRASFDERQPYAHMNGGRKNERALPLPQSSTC

With `COc1ccc2c(c[n+](C)c3c4cc5c(cc4ccc23)OCO5)c1OC`, the residual activity in experiment [1] turned out to be 97%; in experiment [2] it was 92%; in [3], 71%; in [4], 132%; in [5], 82%; in [6], 92%. The residual activity was 94% in [7]; 87% in experiment [8]; 93% in experiment [9]; 99% in experiment [10]; 90% in experiment [11]; 81% in experiment [12]. Moreover, the residual activity was found to be 65% in experiment [13]; 82% in [14]; 89% in experiment [15]; 93% in experiment [16]; 82% in experiment [17].

As to `CN[C@@H]1C[C@H]2O[C@@](C)([C@@H]1OC)n1c3ccccc3c3c4c(c5c6ccccc6n2c5c31)C(=O)NC4`, the residual activity worked out at 0% in [13], 79% in experiment [14] and 30% in [15].

As to `c1cc(-c2cnn3cc(-c4ccc(OCCN5CCCCC5)cc4)cnc23)ccn1`, the residual activity was 82% in [18]; 85% in experiment [3]; 59% in experiment [5]; 57% in experiment [6]; 13% in experiment [7]; 82% in experiment [11]. For the same molecule, the residual activity in [12] is 64%; in experiment [13], 13%; in experiment [14] it was 78%; in experiment [15], 30%.

The values above are taken from ChEMBL document CHEMBL2218924, “A broad activity screen in support of a chemogenomic map for kinase signalling research and drug discovery” (Biochem J, 2013).
